Assay results: PMC7862700, “An all-to-all approach to the identification of sequence-specific readers for epigenetic DNA modifications on cytosine”

What was measured:
Assay in all cases: DAPPL (digital affinity profiling via proximity ligation, sequencing); 10 mM Tris-HCl pH 7.5, 50 mM NaCl, 1 mM DTT, 4% glycerol, room temperature, 30 min; GST-TFs on glutathione beads, 16-mer random dsDNA library, 0.1% formaldehyde crosslink after washing; high values mean tight binding
FEV = target: T1, FEV (Homo sapiens, UniProt Q99581 1-238); details: protein: recombinant; tags: N-terminal GST; dsDNA, one strand shown
T1 sequence: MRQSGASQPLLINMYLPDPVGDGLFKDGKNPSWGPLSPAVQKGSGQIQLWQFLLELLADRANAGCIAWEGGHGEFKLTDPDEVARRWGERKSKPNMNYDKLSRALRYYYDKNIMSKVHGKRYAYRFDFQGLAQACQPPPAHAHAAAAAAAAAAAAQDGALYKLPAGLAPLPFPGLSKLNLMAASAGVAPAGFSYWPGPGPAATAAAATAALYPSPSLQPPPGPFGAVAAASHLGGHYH
In short: (§1)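 Sequencing on an Illumina NextSeq500 followed washing, crosslinking with 0.1% formaldehyde, proximity ligation (BsaI/T4 ligase, 1 h, 37 °C) and PCR amplification of pools that had been incubated for 30 min at room temperature with 200 nmole of a random double-stranded 16-mer DNA library in Tris/NaCl/DTT/glycerol buffer. Each pool held DNA-barcoded human transcription factors, expressed in yeast as GST fusions and captured on glutathione beads, plus a tag-only sample. Binding signal is a hexamer's read frequency for a factor divided by its frequency in the tag-only sample.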

ETV5 = ETV5 (Homo sapiens, UniProt P41161 1-510); details: protein: recombinant; tags: N-terminal GST; dsDNA, one strand shown
In short: as §1

HSF1 = HSF1 (Homo sapiens, UniProt Q00613 1-529); details: protein: recombinant; tags: N-terminal GST; chain copies: 3; dsDNA, one strand shown
In short: as §1

SPIC = target: T2, SPIC (Homo sapiens, UniProt Q8N5J4 1-248); details: protein: recombinant; tags: N-terminal GST; dsDNA, one strand shown
T2 sequence: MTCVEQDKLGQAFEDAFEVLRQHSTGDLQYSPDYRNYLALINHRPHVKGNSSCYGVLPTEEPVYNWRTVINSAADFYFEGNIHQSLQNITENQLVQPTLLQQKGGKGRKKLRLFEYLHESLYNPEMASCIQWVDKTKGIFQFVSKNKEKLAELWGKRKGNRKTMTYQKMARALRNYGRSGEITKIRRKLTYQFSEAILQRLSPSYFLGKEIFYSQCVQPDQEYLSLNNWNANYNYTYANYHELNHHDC
In short: as §1

ELF4 = ELF4 (Homo sapiens, UniProt Q99607 1-663); details: protein: recombinant; tags: N-terminal GST; dsDNA, one strand shown
In short: as §1

ELK4 = target: T3, ELK4 (Homo sapiens, UniProt P28324-2 1-405); details: protein: recombinant; tags: N-terminal GST; dsDNA, one strand shown
T3 sequence: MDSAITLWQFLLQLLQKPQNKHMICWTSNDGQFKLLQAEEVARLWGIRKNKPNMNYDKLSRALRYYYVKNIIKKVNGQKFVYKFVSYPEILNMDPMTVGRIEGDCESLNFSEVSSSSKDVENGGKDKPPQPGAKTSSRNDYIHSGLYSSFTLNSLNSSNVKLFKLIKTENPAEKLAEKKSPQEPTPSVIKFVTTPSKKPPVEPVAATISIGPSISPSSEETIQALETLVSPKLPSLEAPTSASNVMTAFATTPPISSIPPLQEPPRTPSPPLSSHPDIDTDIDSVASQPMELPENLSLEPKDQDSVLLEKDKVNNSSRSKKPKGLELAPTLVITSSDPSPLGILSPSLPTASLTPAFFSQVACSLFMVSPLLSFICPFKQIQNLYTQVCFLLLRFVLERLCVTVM
In short: as §1

ETV2 = target: T4, ETV2 (Homo sapiens, UniProt O00321 1-342); details: protein: recombinant; tags: N-terminal GST; dsDNA, one strand shown
T4 sequence: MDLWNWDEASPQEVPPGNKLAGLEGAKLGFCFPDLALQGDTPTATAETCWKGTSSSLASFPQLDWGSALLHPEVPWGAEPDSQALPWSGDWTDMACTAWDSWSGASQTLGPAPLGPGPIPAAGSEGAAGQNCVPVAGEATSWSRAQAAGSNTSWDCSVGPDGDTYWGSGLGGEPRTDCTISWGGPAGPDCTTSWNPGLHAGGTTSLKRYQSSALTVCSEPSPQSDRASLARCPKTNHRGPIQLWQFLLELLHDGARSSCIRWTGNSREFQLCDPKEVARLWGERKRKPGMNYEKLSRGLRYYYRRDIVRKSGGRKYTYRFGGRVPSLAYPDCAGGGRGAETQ
In short: as §1

ELF3 = target: T5, ELF3 (Homo sapiens, UniProt P78545 1-371); details: protein: recombinant; tags: N-terminal GST; dsDNA, one strand shown
T5 sequence: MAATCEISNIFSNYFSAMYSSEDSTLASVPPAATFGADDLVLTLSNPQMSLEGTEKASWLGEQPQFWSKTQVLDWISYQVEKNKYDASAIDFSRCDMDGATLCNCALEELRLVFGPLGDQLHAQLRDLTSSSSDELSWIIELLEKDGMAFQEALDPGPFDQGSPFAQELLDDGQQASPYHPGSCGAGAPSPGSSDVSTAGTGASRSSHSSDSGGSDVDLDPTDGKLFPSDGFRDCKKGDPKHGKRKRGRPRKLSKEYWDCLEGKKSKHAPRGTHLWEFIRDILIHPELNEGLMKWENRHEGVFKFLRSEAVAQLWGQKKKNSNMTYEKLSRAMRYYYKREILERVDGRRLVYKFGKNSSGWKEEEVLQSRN
In short: as §1

CRX = CRX (Homo sapiens, UniProt O43186 1-299); details: protein: recombinant; tags: N-terminal GST; dsDNA, one strand shown
In short: as §1

ETV1 = ETV1 (Homo sapiens, UniProt P50549 1-477); details: protein: recombinant; tags: N-terminal GST; dsDNA, one strand shown
In short: as §1

ERF = target: T6, ERF (Homo sapiens, UniProt P50548 1-548); details: protein: recombinant; tags: N-terminal GST; dsDNA, one strand shown
T6 sequence: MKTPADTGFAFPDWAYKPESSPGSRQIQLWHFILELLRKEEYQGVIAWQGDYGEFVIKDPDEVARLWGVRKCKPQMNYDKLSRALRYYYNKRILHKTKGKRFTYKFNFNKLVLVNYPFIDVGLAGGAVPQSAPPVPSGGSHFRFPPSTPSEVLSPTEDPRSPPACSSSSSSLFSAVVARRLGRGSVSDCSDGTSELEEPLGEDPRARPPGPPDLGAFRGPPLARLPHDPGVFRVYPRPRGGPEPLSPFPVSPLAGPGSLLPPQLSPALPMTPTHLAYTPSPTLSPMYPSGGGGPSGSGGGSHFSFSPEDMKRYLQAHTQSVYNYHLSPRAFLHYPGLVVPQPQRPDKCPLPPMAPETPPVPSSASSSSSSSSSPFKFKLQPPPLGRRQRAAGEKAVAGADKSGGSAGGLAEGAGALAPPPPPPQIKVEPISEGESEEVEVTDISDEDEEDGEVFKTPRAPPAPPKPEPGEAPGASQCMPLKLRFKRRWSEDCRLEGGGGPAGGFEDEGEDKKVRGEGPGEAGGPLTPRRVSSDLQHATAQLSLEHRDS
In short: as §1

ETV3L = target: T7, ETV3L (Homo sapiens, UniProt Q6ZN32 1-361); details: protein: recombinant; tags: N-terminal GST; dsDNA, one strand shown
T7 sequence: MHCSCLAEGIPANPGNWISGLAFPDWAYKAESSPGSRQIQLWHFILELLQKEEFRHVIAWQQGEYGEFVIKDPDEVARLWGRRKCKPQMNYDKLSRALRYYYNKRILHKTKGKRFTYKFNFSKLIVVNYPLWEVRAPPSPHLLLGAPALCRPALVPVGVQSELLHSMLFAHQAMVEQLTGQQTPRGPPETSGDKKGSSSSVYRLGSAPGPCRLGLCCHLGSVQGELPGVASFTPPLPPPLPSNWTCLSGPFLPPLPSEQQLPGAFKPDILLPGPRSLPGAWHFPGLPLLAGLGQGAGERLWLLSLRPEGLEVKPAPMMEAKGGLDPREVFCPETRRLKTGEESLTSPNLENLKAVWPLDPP
In short: as §1

ETS2 = target: T8, ETS2 (Homo sapiens, UniProt P15036 1-469); details: protein: recombinant; tags: N-terminal GST; dsDNA, one strand shown
T8 sequence: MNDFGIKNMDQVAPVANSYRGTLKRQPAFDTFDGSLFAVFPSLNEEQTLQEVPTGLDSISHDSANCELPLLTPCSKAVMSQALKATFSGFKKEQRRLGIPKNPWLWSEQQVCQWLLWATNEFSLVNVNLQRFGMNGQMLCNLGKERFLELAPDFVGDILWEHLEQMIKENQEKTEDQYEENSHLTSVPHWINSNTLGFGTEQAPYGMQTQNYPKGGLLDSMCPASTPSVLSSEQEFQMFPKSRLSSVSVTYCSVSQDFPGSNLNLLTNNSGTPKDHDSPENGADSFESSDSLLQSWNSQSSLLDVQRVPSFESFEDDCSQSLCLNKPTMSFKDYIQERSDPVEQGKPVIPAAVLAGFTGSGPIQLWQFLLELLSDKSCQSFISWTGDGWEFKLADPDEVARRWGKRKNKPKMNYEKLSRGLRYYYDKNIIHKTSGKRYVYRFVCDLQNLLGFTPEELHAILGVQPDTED
In short: as §1

SPDEF = target: T9, SPDEF (Homo sapiens, UniProt O95238 1-335); details: protein: recombinant; tags: N-terminal GST; dsDNA, one strand shown
T9 sequence: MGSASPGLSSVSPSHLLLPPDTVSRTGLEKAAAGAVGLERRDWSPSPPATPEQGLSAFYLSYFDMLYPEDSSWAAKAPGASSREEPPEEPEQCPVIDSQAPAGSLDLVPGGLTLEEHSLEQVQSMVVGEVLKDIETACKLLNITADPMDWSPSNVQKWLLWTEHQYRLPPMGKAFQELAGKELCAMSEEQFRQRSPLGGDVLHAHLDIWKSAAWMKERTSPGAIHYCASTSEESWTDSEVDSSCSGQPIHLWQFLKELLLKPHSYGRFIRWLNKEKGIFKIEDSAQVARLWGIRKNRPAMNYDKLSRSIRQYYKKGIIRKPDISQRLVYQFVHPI
In short: as §1

ETV7 = target: T10, ETV7 (Homo sapiens, UniProt Q9Y603 1-341); details: protein: recombinant; tags: N-terminal GST; dsDNA, one strand shown
T10 sequence: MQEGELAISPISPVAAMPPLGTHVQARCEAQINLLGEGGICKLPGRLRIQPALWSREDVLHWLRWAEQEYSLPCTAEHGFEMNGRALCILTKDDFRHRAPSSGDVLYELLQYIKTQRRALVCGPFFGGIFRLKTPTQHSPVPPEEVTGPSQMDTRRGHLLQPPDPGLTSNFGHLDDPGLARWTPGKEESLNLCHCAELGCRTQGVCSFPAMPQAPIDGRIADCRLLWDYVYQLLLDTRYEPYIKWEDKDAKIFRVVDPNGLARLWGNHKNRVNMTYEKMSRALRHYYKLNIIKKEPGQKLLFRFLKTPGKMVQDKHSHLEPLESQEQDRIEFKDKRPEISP
In short: as §1

ELF5 = target: T11, ELF5 (Homo sapiens, UniProt Q9UKW6-2 1-255); details: protein: recombinant; tags: N-terminal GST; dsDNA, one strand shown
T11 sequence: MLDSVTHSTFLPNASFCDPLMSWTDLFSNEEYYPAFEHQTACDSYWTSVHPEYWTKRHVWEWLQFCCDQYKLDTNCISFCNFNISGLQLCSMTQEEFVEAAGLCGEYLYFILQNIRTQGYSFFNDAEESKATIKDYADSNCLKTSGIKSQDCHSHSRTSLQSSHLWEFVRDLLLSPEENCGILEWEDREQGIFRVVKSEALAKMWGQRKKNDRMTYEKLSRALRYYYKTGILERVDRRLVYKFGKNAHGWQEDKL
In short: as §1

ETV3 = target: T12, ETV3 (Homo sapiens, UniProt P41162-2 1-143); details: protein: recombinant; tags: N-terminal GST; dsDNA, one strand shown
T12 sequence: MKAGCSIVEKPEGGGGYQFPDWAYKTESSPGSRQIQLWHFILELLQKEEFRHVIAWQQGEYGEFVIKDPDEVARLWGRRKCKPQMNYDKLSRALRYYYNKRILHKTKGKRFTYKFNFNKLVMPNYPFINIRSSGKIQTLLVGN
In short: as §1

ETV6 = ETV6 (Homo sapiens, UniProt P41212 1-452); details: protein: recombinant; tags: N-terminal GST; dsDNA, one strand shown
In short: as §1

Sequence of ETV6 (P41212 whole entry): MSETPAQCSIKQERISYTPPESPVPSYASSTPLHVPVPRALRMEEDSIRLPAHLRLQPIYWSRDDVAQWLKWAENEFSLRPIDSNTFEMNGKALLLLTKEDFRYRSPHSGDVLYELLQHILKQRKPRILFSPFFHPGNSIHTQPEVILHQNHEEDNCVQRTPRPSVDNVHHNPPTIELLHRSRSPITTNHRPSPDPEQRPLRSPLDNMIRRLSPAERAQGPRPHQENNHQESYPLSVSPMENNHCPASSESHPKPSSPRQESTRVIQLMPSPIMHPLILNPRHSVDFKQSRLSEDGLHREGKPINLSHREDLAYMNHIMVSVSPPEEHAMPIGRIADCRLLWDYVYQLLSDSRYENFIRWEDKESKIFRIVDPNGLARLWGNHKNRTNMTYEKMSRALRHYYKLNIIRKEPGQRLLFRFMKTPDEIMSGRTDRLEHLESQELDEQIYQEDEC
Sequence of HSF1 (Q00613 whole entry): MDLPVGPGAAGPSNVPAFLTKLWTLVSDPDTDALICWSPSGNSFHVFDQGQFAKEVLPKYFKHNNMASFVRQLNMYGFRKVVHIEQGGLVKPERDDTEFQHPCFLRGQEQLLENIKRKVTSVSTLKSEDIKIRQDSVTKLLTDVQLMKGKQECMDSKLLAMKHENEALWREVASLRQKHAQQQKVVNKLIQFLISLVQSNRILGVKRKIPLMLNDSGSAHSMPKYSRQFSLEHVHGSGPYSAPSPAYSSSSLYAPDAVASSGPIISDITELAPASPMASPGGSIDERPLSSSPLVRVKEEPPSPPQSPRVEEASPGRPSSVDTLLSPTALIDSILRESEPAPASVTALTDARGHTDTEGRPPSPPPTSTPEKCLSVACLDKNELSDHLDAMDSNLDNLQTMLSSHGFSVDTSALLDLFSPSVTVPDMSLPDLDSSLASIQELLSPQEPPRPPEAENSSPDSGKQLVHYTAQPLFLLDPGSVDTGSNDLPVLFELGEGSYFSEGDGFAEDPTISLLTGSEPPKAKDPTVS
Sequence of ETV1 (P50549 whole entry): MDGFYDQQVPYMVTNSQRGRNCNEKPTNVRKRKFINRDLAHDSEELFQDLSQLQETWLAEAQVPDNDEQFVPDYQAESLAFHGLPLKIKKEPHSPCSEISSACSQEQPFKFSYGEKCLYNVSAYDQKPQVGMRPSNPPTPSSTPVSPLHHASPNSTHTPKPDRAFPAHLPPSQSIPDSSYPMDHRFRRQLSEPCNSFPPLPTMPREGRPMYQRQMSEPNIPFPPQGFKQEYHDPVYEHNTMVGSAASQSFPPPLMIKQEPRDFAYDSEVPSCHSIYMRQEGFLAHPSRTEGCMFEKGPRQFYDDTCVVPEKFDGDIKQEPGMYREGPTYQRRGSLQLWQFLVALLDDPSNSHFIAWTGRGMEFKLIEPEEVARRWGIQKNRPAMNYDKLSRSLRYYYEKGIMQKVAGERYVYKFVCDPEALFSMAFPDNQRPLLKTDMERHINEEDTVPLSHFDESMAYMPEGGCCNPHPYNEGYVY
Sequence of ETV5 (P41161 whole entry): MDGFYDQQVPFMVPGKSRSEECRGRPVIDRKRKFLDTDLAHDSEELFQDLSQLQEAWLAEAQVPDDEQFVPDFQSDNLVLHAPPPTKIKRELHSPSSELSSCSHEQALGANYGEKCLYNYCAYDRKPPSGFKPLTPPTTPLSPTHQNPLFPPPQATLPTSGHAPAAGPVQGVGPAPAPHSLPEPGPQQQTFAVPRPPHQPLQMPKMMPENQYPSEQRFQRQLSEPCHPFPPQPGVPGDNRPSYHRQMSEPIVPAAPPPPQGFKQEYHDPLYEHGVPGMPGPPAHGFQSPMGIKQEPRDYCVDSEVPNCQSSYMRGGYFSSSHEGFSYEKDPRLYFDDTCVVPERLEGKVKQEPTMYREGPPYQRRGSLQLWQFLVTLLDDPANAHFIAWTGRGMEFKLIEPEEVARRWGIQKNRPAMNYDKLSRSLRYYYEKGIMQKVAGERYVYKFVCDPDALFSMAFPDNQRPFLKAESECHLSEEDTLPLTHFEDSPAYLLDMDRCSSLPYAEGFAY
Sequence of CRX (O43186 whole entry): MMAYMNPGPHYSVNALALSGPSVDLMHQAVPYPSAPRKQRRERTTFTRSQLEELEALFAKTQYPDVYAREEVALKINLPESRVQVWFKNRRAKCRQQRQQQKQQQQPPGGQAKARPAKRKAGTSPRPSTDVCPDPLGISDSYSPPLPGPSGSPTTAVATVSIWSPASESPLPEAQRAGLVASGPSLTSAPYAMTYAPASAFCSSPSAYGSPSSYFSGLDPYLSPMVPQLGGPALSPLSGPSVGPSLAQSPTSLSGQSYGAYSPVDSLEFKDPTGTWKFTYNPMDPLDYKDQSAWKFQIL
Sequence of ELF4 (Q99607 whole entry): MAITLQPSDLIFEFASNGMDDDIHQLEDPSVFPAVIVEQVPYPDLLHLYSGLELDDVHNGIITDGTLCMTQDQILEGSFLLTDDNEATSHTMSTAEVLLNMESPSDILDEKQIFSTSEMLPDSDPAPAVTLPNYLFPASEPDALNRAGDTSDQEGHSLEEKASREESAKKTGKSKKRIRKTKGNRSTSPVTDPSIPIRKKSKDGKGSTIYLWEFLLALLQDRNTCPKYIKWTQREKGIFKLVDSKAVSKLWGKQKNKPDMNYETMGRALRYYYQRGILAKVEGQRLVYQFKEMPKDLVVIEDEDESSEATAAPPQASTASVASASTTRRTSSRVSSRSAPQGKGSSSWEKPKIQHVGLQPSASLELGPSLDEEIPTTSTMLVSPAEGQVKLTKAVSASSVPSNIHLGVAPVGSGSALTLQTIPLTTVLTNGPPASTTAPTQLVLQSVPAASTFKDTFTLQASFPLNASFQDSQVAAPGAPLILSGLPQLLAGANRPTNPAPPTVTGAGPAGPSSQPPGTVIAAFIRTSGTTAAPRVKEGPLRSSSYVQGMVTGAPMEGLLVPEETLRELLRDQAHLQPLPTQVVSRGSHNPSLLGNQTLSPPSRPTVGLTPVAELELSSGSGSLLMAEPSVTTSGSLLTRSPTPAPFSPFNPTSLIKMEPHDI

Sequence	binding signal (FEV)	binding signal (ETV5)	binding signal (HSF1)	binding signal (SPIC)	binding signal (ELF4)	binding signal (ELK4)	binding signal (ETV2)	binding signal (ELF3)	binding signal (CRX)	binding signal (ETV1)	binding signal (ERF)	binding signal (ETV3L)	binding signal (ETS2)	binding signal (SPDEF)	binding signal (ETV7)	binding signal (ELF5)	binding signal (ETV3)	binding signal (ETV6)
TACGTA	1.27 fold enrichment (6-mer frequency, TF over GST control)	1.37 fold enrichment (6-mer frequency, TF over GST control)	1.23 fold enrichment (6-mer frequency, TF over GST control)	1.27 fold enrichment (6-mer frequency, TF over GST control)	1.33 fold enrichment (6-mer frequency, TF over GST control)	1.3 fold enrichment (6-mer frequency, TF over GST control)	1.33 fold enrichment (6-mer frequency, TF over GST control)	1.4 fold enrichment (6-mer frequency, TF over GST control)	1.49 fold enrichment (6-mer frequency, TF over GST control)	1.4 fold enrichment (6-mer frequency, TF over GST control)	1.3 fold enrichment (6-mer frequency, TF over GST control)	1.38 fold enrichment (6-mer frequency, TF over GST control)	1.42 fold enrichment (6-mer frequency, TF over GST control)	1.35 fold enrichment (6-mer frequency, TF over GST control)	1.15 fold enrichment (6-mer frequency, TF over GST control)	1.31 fold enrichment (6-mer frequency, TF over GST control)	1.37 fold enrichment (6-mer frequency, TF over GST control)	1.32 fold enrichment (6-mer frequency, TF over GST control)
TTATCC	1.44 fold enrichment (6-mer frequency, TF over GST control)	1.45 fold enrichment (6-mer frequency, TF over GST control)	2.49 fold enrichment (6-mer frequency, TF over GST control)	1.51 fold enrichment (6-mer frequency, TF over GST control)	1.33 fold enrichment (6-mer frequency, TF over GST control)	1.45 fold enrichment (6-mer frequency, TF over GST control)	1.61 fold enrichment (6-mer frequency, TF over GST control)	1.41 fold enrichment (6-mer frequency, TF over GST control)	3.97 fold enrichment (6-mer frequency, TF over GST control)	1.27 fold enrichment (6-mer frequency, TF over GST control)	1.44 fold enrichment (6-mer frequency, TF over GST control)	1.38 fold enrichment (6-mer frequency, TF over GST control)	1.51 fold enrichment (6-mer frequency, TF over GST control)	1.76 fold enrichment (6-mer frequency, TF over GST control)	1.44 fold enrichment (6-mer frequency, TF over GST control)	1.56 fold enrichment (6-mer frequency, TF over GST control)	1.51 fold enrichment (6-mer frequency, TF over GST control)	1.47 fold enrichment (6-mer frequency, TF over GST control)
